Measured values: PubChem BioAssay (NCI)
About 83,000 compounds went through this panel and 20% of them were active in at least one assay; those are over-represented in the sample as a whole.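 Values shown are percent growth following 48 h exposure of cells in 96-well plates to a single concentration of compound; below 10 was considered active.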 A number with no mark means an inactive call. The source made the active and inactive calls.

Test system: MDA-MB-468 breast
Experiment: NCI-60 one-dose screen, 48 h (100 = growth as untreated, 0 = no growth, -100 = all killed)
Conditions: 10 µM unless noted

SMILES | growth
O=C(/C=C/c1ccc(Br)cc1)c1ccc(-n2cc(CN3CCN(c4cc5c(cc4F)c(=O)c(C(=O)O)cn5C4CC4)CC3)nn2)cc1 | 92.2%
C=C1C(=O)O[C@H]2[C@H]1CC/C(COC(=O)NCC(C)c1ccc(CC(C)C)cc1)=C\CC[C@@]1(C)O[C@@H]21 (stereo not given in full) | -64% (active)
CCOC(=O)CSc1nc2sc3c(c2c(=O)n1-c1ccc([N+](=O)[O-])cc1)CCCCC3 | 56.6%
CCNC(=O)C1CCCN1C(=O)C(CCCN=C(N)N)NC(=O)C(CC(C)C)NC(=O)C(CC(C)C)NC(=O)C(Cc1ccc(O)cc1)NC(=O)C(CO)NC(=O)C(Cc1c[nH]c2ccccc12)NC(=O)C(Cc1cnc[nH]1)NC(=O)C1CCC(=O)N1 (stereo not given) | 87.4%
Cn1cc(-c2cnn3c(N)c(Br)c([C@@H]4CCCNC4)nc23)cn1 | 67.5%
